# Screening data as filed in PubChem BioAssay.
# Sampled rows, rich in hits. Any-hit rate of the full collection: about 2%.
# GalR3 antagonist = human GalR3 antagonism | inhibition, % at 3 µM | O60755 | AID 651719 | HEK293 GalR3-CNG cAMP membrane potential fluorescence; galR3 body fused to GalR1 C-terminus | 360,000 tested, 0.44% active;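 active = inhibition above the screen-wide average plus 3 SD, cut at about 13% in these data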;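 also: forskolin and galanin both at EC90 stimulate the cells; cAMP rise reported by CNG channel membrane potential dye signal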
# Target sequence (O60755 1-299 limits assumed): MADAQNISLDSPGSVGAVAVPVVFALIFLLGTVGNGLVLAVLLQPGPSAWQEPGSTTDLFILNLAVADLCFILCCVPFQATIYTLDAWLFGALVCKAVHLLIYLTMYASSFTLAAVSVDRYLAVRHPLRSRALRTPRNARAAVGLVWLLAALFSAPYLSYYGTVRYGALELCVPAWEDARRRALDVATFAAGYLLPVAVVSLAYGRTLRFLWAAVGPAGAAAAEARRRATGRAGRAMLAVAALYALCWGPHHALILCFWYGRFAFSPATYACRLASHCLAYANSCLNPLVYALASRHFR
# NR2F2 inh = inhibitors of human COUP-TFII (NR2F2) | HEK293T NGFI-A luciferase reporter, luminescence | inhibition, % at 8.6 µM | 370,000 tested, 0.7% active | AID 686940;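 active = inhibition above a per-plate cutoff, mean inhibition of test wells between control levels plus 3 SD, cut at about 38% in these data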;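 also: cells cotransfected with COUP-TFII expression vector driving the NGFI-A reporter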
# Gli-Sufu block = blocks Gli-Sufu signaling in a luciferase reporter; inhibition, % at 5 µM; 340,000 tested, 0.74% active; Sufu-KO-LIGHT fibroblasts, Gli luciferase reporter luminescence;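 active = inhibition above about 55%, limit read from the data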
# 697 NFkB inh = inhibitors of the PMA/ionomycin-induced NF-kB reporter in 697 B cells. 330,000 tested, 0.33% active. AID 435022. 697 B-cell NF-kB luciferase reporter, 16 h. inhibition, % at 4 µM; in the data active = inhibition above about 35%
# Jurkat NFkB inh = lowers PMA/ionomycin-induced NF-kB signal in Jurkat cells. PMA/ionomycin-induced NF-kB luciferase reporter, luminescence. inhibition, % at 4 µM. 330,000 tested, 0.53% active; in the data active = inhibition above about 50%
# GalR3 conf = GalR3 (human) antagonism, confirmation. shares compounds with GalR3 antagonist. 1,600 tested, 59% active. HEK293 GalR3 CNG cAMP biosensor, membrane potential fluorescence; galR3 fused to GalR1 carboxy tail; challenged with forskolin and galanin at EC90. inhibition, % at 3 µM;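 active = inhibition above the primary screen's cutoff, the mean inhibition of all screened compounds plus 3 SD, cut at about 13% in these data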
# CNG parental = counter-screen for GalR3 antagonists: nonspecific agonists in parental HEK-CNG cells. 1,600 tested, 10% active. HEK293-CNG parental cells, cAMP membrane potential fluorescence; normalised: DMSO wells 0%, forskolin wells 100%. AID 652268. shares compounds with GalR3 antagonist. activation, % at 3 µM; in the data active = activation above about 1.3%
# A number is an active result; - = inactive; . = not tested or not shown.
SMILES,GalR3 antagonist,NR2F2 inh,Gli-Sufu block,697 NFkB inh,Jurkat NFkB inh,GalR3 conf,CNG parental
COc1ccc(-c2cc(CNC(=O)CN3CCN(C)CC3)on2)cc1,13,-,-,-,-,-,-
CN1Cc2nnn(Cc3ccccc3)c2-c2cc(F)ccc2S1(=O)=O,.,-,.,.,.,.,.
Oc1cc2c(c(Cl)c1O)CCNCC2c1ccccc1 (stereo not given),26,-,-,-,-,32,-
Cc1cc(NS(=O)(=O)c2ccc(NC(=O)CSc3nnc(-c4cnccn4)n3-c3ccccc3)cc2)nc(C)n1,.,-,.,.,.,.,.
Cc1cccc(NC(=O)CN(C)S(=O)(=O)c2ccc(-c3ccc(=O)[nH]n3)s2)c1C,80,-,-,-,-,-,-
Nc1ncnc2c1ncn2[C@@H]1O[C@H](CO)C[C@H]1O,16,-,-,-,-,30,-
Cc1cc(=O)[nH]c(N/N=C/c2ccc(Cl)c([N+](=O)[O-])c2)n1,14,-,-,-,-,-,-
CC(C)c1c(O)c2c(n(-c3ccccc3)c1=O)CCCC2,.,-,-,-,-,-,1.9
O=C(O)CCCCCCCCCCP(=O)(c1ccccc1)c1ccccc1,13,-,-,-,-,-,-
CC(C)Cc1ccc(CN2CCCC(NC(=O)c3ccoc3)C2)cc1 (stereo not given),-,-,-,-,-,.,.
COc1ccc(C(O)c2nccc3cc(OC)c(OC)cc23)cc1OC (stereo not given),17,-,-,-,-,-,-
N#Cc1ccc(/C=C2\CC3(OC(=O)c4cccc(F)c4)CCCN2C3)cc1 (stereo not given),.,-,.,.,.,.,.
COc1cc(NC(=O)c2n[nH]c(=O)c3ccccc23)cc(OC)c1,-,-,-,-,-,.,.
COc1ccc(NC(=O)C(=S)N2CCCC2)cc1,16.0,-,-,-,-,-,-
COc1ccc(-c2cc(C(F)(F)F)nc(S(C)(=O)=O)n2)cc1,32,-,-,-,-,13,-
COC(=O)[C@H](C(C)C)N1Cc2nnn(Cc3ccccc3)c2-c2ccccc2S1(=O)=O,.,-,.,.,.,.,.
CNc1ncnc2c1ncn2[C@@H]1O[C@H](CO)[C@@H](O)[C@H]1O,77.2,-,-,-,-,16.9,-
OC(c1ccccc1)(c1ccccc1)C1CCN(CCCNc2ccc(C(F)(F)F)cc2)CC1,.,-,.,.,.,.,.
Cc1cc2c(ccc3c2no[n+]3[O-])nn1,14,-,-,-,-,13,-
CCC(Sc1nc2n[nH]c(C)c2c(=N)n1-c1cccc(Cl)c1C)C(=O)N(CC)CC (stereo not given),17,-,-,-,-,71,-
CC(Oc1ccc(Cl)cc1)/C(N)=N/O (stereo not given),15.6,-,-,-,-,-,-
CCN(CC)C(=O)CC[C@H]1CC[C@]2(CCCN(S(=O)(=O)C3CCCCC3)C2)O1,.,-,.,.,.,.,.
CCOC(=O)C1(Cc2ccccc2)CCN(Cc2cccc(C#N)c2)CC1,.,-,.,.,.,.,.
Fc1cccc(Nc2c3c(nc4ccccc24)CCC3)c1,-,-,-,-,-,.,.
COc1cc(OC)c2c(-c3cccc(-c4ccc(OC(F)(F)F)cc4)c3)cc(=O)oc2c1,-,-,-,-,.,.,.
SMILES,GalR3 antagonist,NR2F2 inh,Gli-Sufu block,697 NFkB inh,Jurkat NFkB inh,GalR3 conf,CNG parental
CS(=O)(=O)c1nc(-c2ccc(F)cc2)cc(C(F)(F)F)n1,26,-,-,.,.,25,-
O=C1NC(=Nc2ccccc2)SC1Cc1cccc(Cl)c1Cl (stereo not given),-,-,-,.,.,.,.
O=C(O)c1cc(-c2ccccc2)nc2nc(N3CCCCC3)sc12,13,-,.,-,-,-,-
O=c1oc2ccccc2c2c1C(c1ccc(Cl)cc1)Nc1ccc3ccccc3c1-2 (stereo not given),15,-,-,-,-,-,-
CCCc1cc(=O)[nH]c(SCC(=O)c2c(C)[nH]c3ccccc23)n1,16.6,-,-,-,-,-,1.7
CCN(CC(=O)Nc1ccc(NC(C)=O)cc1)CC(=O)Nc1ccccc1C(=O)c1ccccc1,17,-,-,-,-,-,-
